Assay results taken from PubChem BioAssay (NCATS).
Inconclusive results are not listed. Entries that show only a call come without a potency. Calls of active or inactive are those of the source. Calls follow the shape of the dose curve; as a rule, active = well fitted cell-killing curve with a large enough effect; inconclusive = small, poorly fitted or top-dose-only effect, or effect the other way; inactive = flat fitted curve, though single readings scatter.

Legend:
Assay in all cases: Primary qHTS to identify gynecologic anti-cancer compounds using libraries of approved drugs and bioactive compounds (AID 1345084); also: nearly all actives have a fitted effect of over 55% in size
Conditions in all cases: Gynecologic cancer cell panel viability, ATPlite luminescence, 48 h; series mostly up to 57.5 µM
OV90 = system: OV90
Procedure, shortened: (§1)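 Measured: luminescence after ATPlite addition (15 min, RT). Exposure: 48 h, 37 C, 5% CO2.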

PA-1 = system: PA-1
Procedure, shortened: as §1

SKOV3 = system: SKOV3
Procedure, shortened: as §1

Tov-21-G = system: Tov-21-G
Procedure, shortened: as §1

Tov112D = system: Tov112D
Procedure, shortened: as §1
Potency is read from the fitted curve at half-maximal effect.

SMILES	Potency (OV90)	Potency (PA-1)	Potency (SKOV3)	Potency (Tov-21-G)	Potency (Tov112D)
O=C1NC(Cc2c[nH]c3ccccc23)C(=O)NC1Cc1cnc[nH]1 (stereo not given)	inactive	inactive	inactive	inactive	inactive
COc1ccc(C(=O)n2c(C)c(Cc3cccc(O[C@@H](C)C(=O)O)c3)c3cc(OC(F)(F)F)ccc32)cc1	inactive	inactive	inactive	inactive	inactive
CC(=O)O[C@H]1CC[C@@]2(C)C(CC[C@@H](C)[C@]23Cc2c(O)cc4c(c2O3)CN([C@@H](CCC(=O)O)C(=O)O)C4=O)C1(C)C (stereo not given in full)	inactive	inactive	inactive	inactive	inactive
CC(Cc1cc2c(c(C(N)=O)c1)N(CCCO)CC2)NCCOc1ccccc1OCC(F)(F)F (stereo not given)	inactive	inactive	inactive	inactive	inactive
COC(=O)CCc1cc2ccoc2c(OC)c1O[C@@H]1O[C@H](CO)[C@@H](O)[C@H](O)[C@H]1O	inactive	inactive	inactive	inactive	inactive
CC1(C(=O)O)CCCC2(C)C3=CCC4CC3(CCC12)CC4CO (stereo not given)	inactive	inactive	inactive	inactive	inactive
COc1c2c(c(C)c3c1C(=O)OC3)OC1(C)CC(O)C34OC(OC)(CC(OC(C)=O)C3(C)C1C2)OC4(C)C (stereo not given)	inactive	inactive	inactive	inactive	inactive
CC1=CC(=O)CC(C)(CO)C1(O)/C=C/C(C)O[C@@H]1O[C@H](CO)[C@@H](O)[C@H](O)[C@H]1O (stereo not given in full)	inactive	inactive	inactive	inactive	inactive
C=C[C@]1(C)C=C2CCC3C(C)(CCC[C@@]3(C)C(=O)O)C2CC1 (stereo not given in full)	inactive	inactive	inactive	inactive	inactive
C=C1C(O)CC2C(C(=O)O)=COC(O[C@@H]3O[C@H](COC(=O)/C=C/c4ccc(O)cc4)[C@@H](O)[C@H](O)[C@H]3O)C12 (stereo not given in full)	inactive	inactive	inactive	inactive	inactive
CC(=O)CCC1=C(C)C(O[C@@H]2O[C@H](CO)[C@@H](O)[C@H](O)[C@H]2O)C(O)CC1(C)C (stereo not given in full)	inactive	inactive	inactive	inactive	inactive
[N-]=[N+]=N[C@]1(CO)O[C@@H](n2ccc(=O)[nH]c2=O)[C@@H](O)[C@@H]1O	inactive	inactive	inactive	inactive	inactive
C[C@@H]1CCC/C=C/[C@H]2CC(=O)C[C@@H]2[C@@H](O)/C=C/C(=O)O1	20 µM (active)	inactive	inactive	inactive	inactive
CS(=O)(=O)c1ccc(-c2nnc(/C=C/c3nnc(-c4ccc(C#N)cc4)o3)n2-c2ccccc2Cl)nc1	inactive	inactive	inactive	inactive	inactive
Cn1c2ccc(F)cc2c2c(C(=O)N3CCCC3)cn(-c3ccccc3)c(=O)c21	inactive	inactive	inactive	inactive	inactive
CC1(C)CC2C(O)c3cocc3CC(C)(O)C2C1 (stereo not given)	inactive	inactive	inactive	inactive	inactive
C=C(CO)C12OC1C1(C)C(=CC2=O)C(O)C(O)CC1C (stereo not given)	inactive	inactive	inactive	inactive	inactive
C=C(C(=O)O)C1CCC2(C)CCC(O)C(C)(O)C2C1 (stereo not given)	inactive	inactive	inactive	inactive	inactive
C/C=C1\[C@H](OC2OC(COC3OC(CO)C(O)C(O)C3O)C(O)C(O)C2O)OC=C(C(=O)OC)[C@H]1CC(=O)OCCc1ccc(O)cc1 (stereo not given in full)	inactive	inactive	inactive	inactive	inactive
Cc1ccc(-c2c(C(=O)CF)n(CCCO)c3ncnc(N)c23)cc1	inactive	inactive	inactive	inactive	inactive
C=C1CC23CC1CCC2C12OC(=O)C(C)(CCC1O)C2C3C(=O)O (stereo not given)	inactive	inactive	inactive	inactive	inactive
CC1=CC(=O)C2C(C)(C)CCC[C@]2(C)[C@H]1CO (stereo not given in full)	inactive	inactive	inactive	inactive	inactive
COC(=O)[C@@H](O)[C@H]1[C@@]2(C)CC3(O)[C@@H](C(=O)[C@H]2O)[C@]24O[C@]25CC(=O)O[C@@H](c2ccoc2)[C@]5(C)CCC4[C@]13C (stereo not given in full)	inactive	inactive	inactive	inactive	inactive
CCc1cc(CN2CC(C(=O)O)C2)sc1-c1noc(-c2ccc(Oc3ccccc3)cc2)n1	inactive	inactive	inactive	inactive	inactive
CS(=O)(=O)N(CC(=O)NCC1CC1)c1cc(C(F)(F)F)ccc1Cl	inactive	inactive	inactive	inactive	inactive
